The values below come from PubChem BioAssay AID504332 (National Center for Advancing Translational Sciences (NCATS), 2011).

Hit rate of the full screen: of about 350,000 compounds, about 31,000 (8.9%) were called active. Entries that show only a call come without a potency. Inconclusive results (about 15%) are left out. Calls follow the shape of the dose curve; as a rule, active = well fitted inhibition curve with a large enough effect; inconclusive = small, poorly fitted or top-dose-only effect; inactive = no such curve, though single readings can be large or run the other way. Only a selection was taken, and actives are over-represented in it overall.
Potency is read from the fitted curve at half-maximal effect.

Sequence of Histone-lysine N-methyltransferase EHMT2 (Homo sapiens) (Q96KQ7 913-1193 limits assumed): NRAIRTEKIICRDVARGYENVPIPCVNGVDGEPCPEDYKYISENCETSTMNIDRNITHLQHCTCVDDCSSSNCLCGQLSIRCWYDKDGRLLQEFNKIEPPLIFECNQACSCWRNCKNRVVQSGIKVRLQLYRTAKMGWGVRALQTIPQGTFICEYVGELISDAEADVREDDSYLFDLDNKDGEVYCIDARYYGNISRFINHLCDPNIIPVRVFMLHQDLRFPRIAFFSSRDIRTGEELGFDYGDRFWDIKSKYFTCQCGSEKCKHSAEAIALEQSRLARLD

This test addresses Histone-lysine N-methyltransferase EHMT2 (Homo sapiens) (UniProt Q96KQ7). The experiment in a line: qHTS Assay for Inhibitors of Histone Lysine Methyltransferase G9a. Also: nearly all actives have a fitted effect of over 75% in size. The conditions noted are these: G9a H3K9 monomethylation, AlphaScreen, 2 h; series mostly up to 59 µM. A digest of the protocol:
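Chemiluminescent proximity detection of H3K9 monomethylation, read after 10 min bead incubation in the dark. Reaction: 20 nM G9a, 500 nM biotin-H3K9 peptide, 20 uM SAM cofactor, 2 h, room temperature, following 15 min enzyme-compound preincubation.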
Consider `Cc1ccc(S(=O)(=O)N2CCN(CC(=O)N/N=C/c3ccc(Br)s3)CC2)cc1`, for which the Potency result was “inactive”.

With `CN(CC(=O)Nc1cccc(F)c1)CC(=O)Nc1cccc([N+](=O)[O-])c1`, the Potency entry was “inactive”.

Turning to `COc1ccc(S(=O)(=O)Nc2c(C)n(C)n(-c3ccccc3)c2=O)cc1`, the Potency result is “inactive”.

For the compound `Cc1ccc(-n2c(=O)c3cccnc3n2CC(=O)Nc2ccccc2C(F)(F)F)cc1C`, the Potency result was “inactive”.

As for `Cc1cc(NS(=O)(=O)c2ccc(NC(=O)C(C)Oc3cccc(C)c3C)cc2)nc(C)n1` (configuration not stated), the Potency result is “inactive”.

Consider `CCOc1ccc(N(C)S(=O)(=O)c2cc(-c3cnc(C)o3)ccc2OC)cc1`, for which the Potency entry is “inactive”.

Regarding `Cn1cc(/C=C/c2nc3ccccc3c(=O)n2-c2cccc([N+](=O)[O-])c2)c2ccccc21`, the Potency entry is “inactive”.

With `Cc1cccc(CC(=O)N2CC(=O)Nc3ccc(F)cc3C2c2ccccc2)c1` (configuration not stated), the Potency entry is “inactive”.

For `O=C(NCC(=O)N1CCCC(C(F)(F)F)C1)c1ccccc1F` (configuration not stated), the activity, negative = inhibition was -3.38% [at 102 µM] (inactive).

Consider `COc1ccc(/C=N/OCc2ccccc2C#N)c(OC)c1`, for which the Potency entry was “inactive”.

As for `COc1ccc(CCNC(=O)COc2ccc3c(c2)OCO3)cc1`, the activity, negative = inhibition was 13.4% [at 2.33 µM] (inactive).

Regarding `Cc1cccc(OCc2ccc(C(=O)Nc3ccc(F)cc3)cc2)c1`, the Potency result is “inactive”.

Consider `CCc1ccccc1NC(=O)Cn1c(=O)n(CC2CCC(C(=O)NCCc3ccccc3)CC2)c(=O)c2ccccc21` (configuration not stated), for which the Potency entry was “inactive”.

For `O=C(NC1CCCCC1)N1CCc2[nH]c3ccccc3c2C1`, the Potency result is “inactive”.

For the compound `CC(=O)c1c(C)[nH]c(C(=O)OCC(=O)Nc2cc(S(=O)(=O)N3CCCCC3)ccc2C)c1C`, the Potency result is “inactive”.

Take `Cc1ccc(S(=O)(=O)N(CCCN(C)C)Cc2ccc3c(c2)OCO3)cc1`: the Potency entry is “inactive”.

Consider `Cc1ccc(-c2nc(-c3cccnc3)sc2CC(=O)Nc2ccc(C)c(Cl)c2)cc1`, for which the Potency was 8.91 µM (active).

`C=C1c2cc(CC)ccc2NC(=O)N1c1ccc(C)cc1`: the Potency is 11.2 µM (active).

As to `O=C(Nc1ccccc1)N1CCC(C(=O)N2CCN(Cc3ccccc3)CC2)CC1`, the activity, negative = inhibition was 9.4% [at 12.7 µM] (inactive).

Regarding `O=S(=O)(N1CCOCC1)N1CCN(c2ccccc2F)CC1`, the Potency result is “inactive”.

For the compound `Cc1nn(-c2ccc([N+](=O)[O-])cc2)c(N)c1-c1ccccc1`, the activity, negative = inhibition was -30.9% [at 102 µM] (inactive).

With `CCOc1ccc(N(CC)C(=O)c2noc3c2COc2ccc(C)cc2-3)cc1`, the Potency entry was “inactive”.

With `CCOC(=O)c1c(C)n(S(=O)(=O)c2ccc(C)cc2C)c2ccc(NS(=O)(=O)c3ccc(C)cc3C)cc12`, the Potency entry is “inactive”.

With `COCCCNC(=O)C1CC(=O)N(CCc2ccc(F)cc2)C1` (configuration not stated), the Potency result was “inactive”.

In the case of `Cc1cccc(OP(=O)(Nc2c(C)n(C)n(-c3ccccc3)c2=O)Oc2cccc(C)c2)c1`, the Potency result was “inactive”.

In the case of `CCn1c(CSCc2c(Cl)cccc2Cl)n[nH]c1=S`, the Potency was 2.82 µM (active).

In the case of `Cn1c(CC(=O)Nc2ccc(F)cc2)nnc1SCC(=O)NC1CCCCC1`, the Potency result was “inactive”.

Turning to `COc1ccc(CNc2ncnc3ccccc23)cc1`, the Potency entry was “inactive”.

Turning to `CCCCN(CCCNC(=O)c1cc(Nc2ccccc2OC)nc2ccccc12)c1ccccc1`, the Potency entry was “inactive”.

With `COc1ccc(NC(=O)C2=CC(c3ccc(OC)c(OC)c3)=NS(=O)(=O)N2C)cc1`, the Potency entry is “inactive”.

Regarding `COc1ccc(-c2c(C)c3ccc(O)c(CN4CCN(C)CC4)c3oc2=O)cc1OC`, the Potency result is “inactive”.

For `CCn1c(=O)c(C(=O)NCc2ccc3c(c2)OCO3)c(O)c2ccccc21`, the activity, negative = inhibition is 8.89% [at 0.501 µM] (inactive).

For the compound `COc1ccc(C(=O)NC(=S)NNC(=O)c2c(-c3ccccc3)noc2C)cc1`, the Potency is 5.62 µM (active).

`COc1ccc(NC(=O)c2cnc(Nc3ccc(C)c(Cl)c3)c3ccccc23)cc1OC`: the Potency entry is “inactive”.

With `O=C(Cc1ccccc1)NC(=S)Nc1ccc(N2CCCCC2)cc1`, the Potency is 7.94 µM (active).

For the compound `Cc1cc(C(=O)OCC(=O)N2c3ccccc3NC(=O)C2(C)C)c(C)n1-c1ccccc1`, the Potency result is “inactive”.

`OCCCNC(c1ccccc1)c1ccc(O)cc1` (configuration not stated): the Potency was 11.2 µM (active).

For the compound `COc1ccc(/C=C/C(=O)c2ccc(NS(=O)(=O)c3ccc(C)cc3)cc2)cc1O`, the Potency entry is “inactive”.

With `O=C(CCN1C(=O)C2CCCCC2C1=O)Nc1ccc(OC(F)F)cc1` (configuration not stated), the Potency result is “inactive”.

In the case of `CC(=O)Cn1cnc2c(cnn2-c2ccccc2)c1=O`, the Potency entry is “inactive”.

As for `Cc1ccccc1NC(=S)NNC(=O)c1cccc(Br)c1`, the activity, negative = inhibition was -38% [at 102 µM] (inactive).

Regarding `CCOc1cccc2cc(C(=O)OCC(=O)Nc3c(C)cccc3CC)c(=O)oc12`, the Potency is 44.7 µM (active).

As to `O=C(O)c1ccccc1NC(=S)NC(NC(=O)c1ccccc1[N+](=O)[O-])C(Cl)(Cl)Cl` (configuration not stated), the Potency is 12.6 µM (active).

With `O=C(CC1SC(=Nc2ccccc2)N(Cc2ccccn2)C1=O)Nc1cccc(Cl)c1` (configuration not stated), the Potency was 8.91 µM (active).

For the compound `CC(C)C(c1nnnn1CCc1ccccc1)N1CCN(C(=O)c2ccco2)CC1` (configuration not stated), the Potency entry was “inactive”.

With `O=C(Cc1ccccc1)NNS(=O)(=O)c1ccc([N+](=O)[O-])cc1`, the Potency result is “inactive”.

Take `Cc1cccc(N2CCN(C(=O)c3ccc4c(c3)CCN4S(=O)(=O)c3ccccc3)CC2)c1C`: the Potency result is “inactive”.

`Cc1ccc(-c2cc(=O)c3ccc(Cl)cc3[nH]2)cc1`: the Potency entry was “inactive”.

`CCCn1c2ccccc2c2cnn(CC(=O)N3CCCC(C(=O)OCC)C3)c(=O)c21` (configuration not stated): the Potency entry is “inactive”.

Consider `CC(C)(C)c1ccc(CN2C(=O)c3ccccc3S2(=O)=O)cc1`, for which the activity, negative = inhibition was 87% [at 102 µM] (inactive).

`Cc1cccc(NC(=S)NCCc2ccc(Cl)cc2)c1C`: the Potency result was “inactive”.

On to `O=C(CC(=O)N/N=C\c1ccc(F)cc1)NCCc1ccccc1`, for which the activity, negative = inhibition is 2.67% [at 0.501 µM] (inactive).

As for `CCn1c(C)c(C)c2cc(C(=O)N3CCN(c4cccc(C)c4C)CC3)ccc21`, the Potency is 39.8 µM (active).

As to `CCn1c(COc2cccc(OC)c2)nnc1SCC(=O)N1CCOCC1`, the Potency result is “inactive”.

As to `CC(C)N(Cc1nnc(-c2ccccc2Br)o1)C(=O)c1cc(Cl)nc2ccccc12`, the activity, negative = inhibition was -53.3% [at 12.7 µM] (inactive).

Turning to `O=S(=O)(NCCS(=O)(=O)N1CCN(c2ccccc2)CC1)c1ccc(F)cc1`, the Potency entry was “inactive”.

Regarding `COc1cccc(CNCCc2c[nH]c3ccccc23)c1OCc1ccccc1F`, the Potency was 44.7 µM (active).

Take `CCOc1ccccc1Nc1ccc2nonc2c1[N+](=O)[O-]`: the Potency result was “inactive”.

Regarding `CC(C)N(Cc1ccccc1)C(=O)COC(=O)c1ccccc1SCC(=O)N1CCCC1`, the activity, negative = inhibition was -46.5% [at 0.501 µM] (inactive).

For the compound `COC(=O)c1ccc(/C=N/OCC(=O)Nc2cc(F)ccc2F)cc1`, the Potency entry is “inactive”.

For `CN1CCN(c2ccc([N+](=O)[O-])c(Sc3nc4ccccc4[nH]3)c2)CC1`, the Potency was 10 µM (active).

As to `CC(=O)N1CCc2c(sc(NC(=O)CCS(=O)(=O)c3ccccc3)c2C#N)C1`, the Potency entry was “inactive”.

As to `Cc1cc(NC(=O)c2ccccc2C)no1`, the Potency result was “inactive”.

Turning to `COc1ccc(C(=O)Oc2cc(/C=N/NS(=O)(=O)c3ccc(C)cc3)ccc2OC)cc1`, the Potency result was “inactive”.

Regarding `Cc1cc(C)cc(NC(=O)CSc2nc3nccnc3c(=O)n2CCc2c[nH]c3ccccc23)c1`, the Potency result is “inactive”.

As for `COC(=O)C1=C(c2ccccc2)c2ccccc2S(=O)(=O)N1CC(=O)Nc1ccccc1C(F)(F)F`, the Potency result is “inactive”.

Turning to `CCCCC(CC)CNC(=O)C(=O)C1C(=O)Nc2ccccc21` (configuration not stated), the Potency is 44.7 µM (active).

Regarding `Cc1noc(C)c1C(=O)NCC1COc2ccccc2O1` (configuration not stated), the activity, negative = inhibition is -3.43% [at 2.33 µM] (inactive).

Take `COCCn1nnnc1C(c1cc2ccc(OC)cc2[nH]c1=O)N1CCc2ccccc2C1` (configuration not stated): the Potency was 5.62 µM (active).

With `O=C(NCCc1c[nH]c2ccccc12)C(=O)NCC1CCCO1` (configuration not stated), the Potency entry was “inactive”.

As for `C/C(CC(=O)NCc1ccc(Cl)cc1)=N\NC(=O)COc1ccc(C)cc1Br`, the Potency entry was “inactive”.

Take `O=C(c1cccnc1)N(c1cc2sc(=O)oc2c2ccccc12)S(=O)(=O)c1ccccc1`: the Potency was 1.12 µM (active).

Consider `O=C(COC(=O)Cc1ccc(Br)cc1)Nc1ccc(N2CCOCC2)cc1`, for which the Potency result is “inactive”.

Take `O=C(COC(=O)c1ccc([N+](=O)[O-])cc1Cl)NC(=O)c1ccccc1`: the Potency result is “inactive”.

For the compound `CCC(CC)c1nnc(NC(=O)C2=COCCO2)s1`, the Potency is 39.8 µM (active).

As for `Cc1ccc(C(=O)NCCNC(=O)c2ccccc2)cc1`, the Potency result was “inactive”.

In the case of `CC(C)(C)OC(=O)N1CCC(c2c(C(=O)NCCc3ccsc3)cnn2-c2ccc(F)cc2F)CC1`, the Potency entry was “inactive”.

With `CC(C)n1ncc2c(C(=O)NCc3ccccc3CN(C)C)cc(C3CC3)nc21`, the Potency entry is “inactive”.

For `Cc1nnc(SCC(=O)NNC(=O)c2ccc(Cl)cc2)n1CC1CCCO1` (configuration not stated), the Potency was 35.5 µM (active).

Turning to `Cn1cnc([N+](=O)[O-])c1Sc1n[nH]c(N)n1`, the Potency entry was “inactive”.

As to `CCCCc1nc2ccccc2c(=O)n1NC(=O)c1c(O)c2cccc3c2n(c1=O)CC3`, the Potency entry is “inactive”.

Turning to `COc1ccc(-c2nnc(SCC(=O)Nc3ccc(C(C)C)cc3)nc2-c2ccc(OC)c(OC)c2)cc1OC`, the Potency entry is “inactive”.

With `CCC(c1nnnn1Cc1ccco1)N(Cc1cc2cc(OC)ccc2[nH]c1=O)C1CCCCC1` (configuration not stated), the Potency is 3.16 µM (active).

`Cc1cccc(NC(=O)N2CCC(CN3CCc4ccccc4C3)CC2)c1C`: the Potency result was “inactive”.

For `COc1ccccc1C(=O)NC(CCSC)C(=O)N1CCN(C/C=C/c2ccccc2)CC1` (configuration not stated), the Potency is 56.2 µM (active).

In the case of `C/C(=N/NC(=O)C1COc2ccccc2O1)c1ccco1` (configuration not stated), the Potency entry is “inactive”.

For the compound `COc1ccc(S(=O)(=O)N2CCCCCC2)cc1C(=O)N(C)Cc1cccc(OC)c1OC`, the Potency entry is “inactive”.

For the compound `CC(=O)N1CCCc2cc(S(=O)(=O)Nc3ccc(Cl)cc3F)ccc21`, the Potency entry was “inactive”.

For the compound `Cn1c2ccccc2c2cc(/C=C(\NC(=O)c3ccccc3)C(=O)NCC(=O)O)ccc21`, the Potency is 50.1 µM (active).

Turning to `O=C(CSc1nnc(-c2ccco2)o1)NCC(=O)c1ccccc1`, the Potency entry was “inactive”.

On to `CC(C)C(C)NC(=O)COc1nc2ccccc2nc1N(C)C1CCCCC1` (configuration not stated), for which the Potency entry was “inactive”.

As to `Cc1ccc(OCC(=O)OCc2cc(=O)n3nc(C4CC4)sc3n2)cc1C`, the Potency entry was “inactive”.

In the case of `CCOc1ccccc1C(=O)NCc1ccc2c(c1)CCN2C(=O)c1ccc(F)cc1`, the Potency entry is “inactive”.

As to `O=C(COc1ccc(Cl)cc1)NC(=S)Nc1ccccc1N1CCOCC1`, the Potency entry was “inactive”.

For `Cc1ccc2nc(N3CCN(c4cccc(Cl)c4)CC3)c3nnnn3c2c1`, the Potency entry is “inactive”.

For the compound `CC(NC(=O)Nc1cccc([N+](=O)[O-])c1)c1ccc2c(c1)OCO2` (configuration not stated), the Potency entry was “inactive”.

`CCN(CC(=O)Nc1ccccc1C(F)(F)F)C(=O)C1CCN(C(=O)Nc2ccccc2)CC1`: the Potency result was “inactive”.
